# Reference: PubChem BioAssay (NCATS)
# Several values for one entry are separate records, joined by “and”; a condition that tells them apart may be missing. Equal values may be shown once. Inconclusive results are not listed. A structure can be active in one record and inactive in another. Activity calls are given as the source filed them. Unless noted, the call rests on the fitted dose curve; in most records, active means well fitted curve in either direction with a large enough effect (not every such curve was filed as active); inconclusive means small, poorly fitted or top-dose-only effect, or another doubt; inactive means flat fitted curve, though single readings scatter.
# Tests used:
# [1] = Cell Viability - BJ (AID 421; calls by dose curve;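 further: potency means the concentration at half of the fitted maximal effect; cells exposed to compound for 40 hours at 37 °C before readout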); settings: BJ fibroblast viability, qHTS
# Procedure, shortened: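 Normal human BJ foreskin fibroblasts, 1500/well in complete medium, treated 40 hr at 37 °C. Cellular ATP by CellTiter-Glo luminescence; normalized to DMSO and 100 uM tamoxifen, AC50 from Hill fit.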
# [2] = Cell Viability - Jurkat (AID 426;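 active means dose-dependent loss of cell ATP signal giving a full or clear fitted curve, ranked by lower potency value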; further: potency means the concentration at half of the fitted maximal effect); settings: qHTS
# Procedure, shortened: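 Luminescent ATP read-out (CellTiter-Glo, 20 min at room temperature) after 40 hr compound exposure at 37 °C of Jurkat E6-1 cells, 5000/well. Decreased ATP taken as cytotoxicity; AC50 from standard Hill equation.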
# [3] = Cell Viability - HepG2 (AID 433; calls by dose curve;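 further: potency means the concentration at half of the fitted maximal effect; potency for ATP loss meaning cytotoxicity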); settings: qHTS
# Procedure, shortened: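 In this qHTS format, a 40 h, 37 °C compound incubation of HepG2 cells in complete medium precedes a 20 min CellTiter-Glo step at room temperature. Tamoxifen and doxorubicin serve as positive controls; Hill-equation fits yield AC50.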
# [4] = Cell Viability - SK-N-SH (AID 435; calls by dose curve;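 further: potency means the concentration at half of the fitted maximal effect; compound exposure lasted 40 h at 37 °C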); settings: SK-N-SH neuroblastoma cell viability qHTS
# Procedure, shortened: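 Human neuroblastoma line, 40 h exposure at 37 °C, ATP quantified via luciferase luminescence; DMSO and 100 uM tamoxifen define 0 and 100% inhibition for AC50 fitting.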
# [5] = AP1 Signaling Pathway (AID 357); settings: ME-180 AP-1-bla reporter, EGF-induced, beta-lactamase ratio, 5 h; series mostly up to 17.2 µM;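 further: ME-180 reporter cells stimulated with EGF at its EC50 level; on the % scale 0 is the no-effect control and ±100 the full control effect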
# Procedure, shortened: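 AP-1-bla ME-180 cells, Opti-MEM + 0.5% dialyzed FBS, plated overnight 37 °C. Cpd titration + EC50 EGF, 5 h 37 °C. CCF4 2.5 h RT; ex 405, em 460/530 ratio → %activity, AC50.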
# [6] = NFAT Signaling Pathway (AID 444); settings: Jurkat NFAT-bla M1, carbachol, beta-lactamase ratio, 5 h;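 further: carbachol stimulus at about its EC50 of 1 µM final; on the % scale 0 is the no-effect control and ±100 the full control effect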
# Procedure, shortened: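 Jurkat cells with NFAT-driven β-lactamase reporter and co-expressed M1 receptor, stimulated with carbachol (final 1 uM, ~EC50), compound titration, 5 h at 37 °C. CCF4 loaded 1 h at RT; 460/530 nm ratio gave %activity and AC50.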
# [7] = Stat Signaling Pathway (AID 446); settings: ME-180 (cervical carcinoma) SIE beta-lactamase reporter, IL-6 stimulated, 5 h; series mostly up to 17.2 µM;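 further: ME-180 cervical cancer cells given 40 pM IL-6 alongside compound; SIE-controlled beta-lactamase reporter measured as 460/530 nm FRET emission ratio; on the % scale 0 is the no-effect control and ±100 the full control effect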
# Procedure, shortened: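 Normalization used AC90 stimulation (300 pM IL-6) and AC90 inhibition (125 nM pan-JAK inhibitor at 40 pM IL-6). The underlying signal is SIE-driven beta-lactamase in ME-180 cells after 5 h IL-6 exposure with compound.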
# [8] = biological target: Cytochrome P450 1A2 (Homo sapiens) (UniProt P05177); experiment: p450-cyp1a2 (AID 410; calls by dose curve; further: potency means the concentration at half of the fitted maximal effect;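 on activity change, negative = inhibition: -100% = full effect of reference inhibitor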); settings: recombinant CYP1A2, luciferin-ME demethylation, luminescence; series mostly up to 25.6 µM
# Cytochrome P450 1A2 (Homo sapiens), sequence (P05177 whole entry, looked up): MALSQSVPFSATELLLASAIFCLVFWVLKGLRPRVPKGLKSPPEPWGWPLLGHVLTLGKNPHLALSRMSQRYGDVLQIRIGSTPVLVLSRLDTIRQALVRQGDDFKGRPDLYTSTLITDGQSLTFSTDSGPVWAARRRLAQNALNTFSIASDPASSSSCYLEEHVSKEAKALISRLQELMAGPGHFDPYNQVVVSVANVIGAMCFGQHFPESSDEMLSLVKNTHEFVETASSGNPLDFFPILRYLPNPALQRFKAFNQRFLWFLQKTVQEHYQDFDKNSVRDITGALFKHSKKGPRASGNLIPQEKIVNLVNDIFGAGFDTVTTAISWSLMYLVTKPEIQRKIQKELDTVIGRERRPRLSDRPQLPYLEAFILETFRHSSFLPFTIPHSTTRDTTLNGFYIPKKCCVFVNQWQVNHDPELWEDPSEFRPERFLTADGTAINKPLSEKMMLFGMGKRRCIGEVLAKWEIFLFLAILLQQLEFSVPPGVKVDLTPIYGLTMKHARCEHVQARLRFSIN
# Procedure, shortened: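 20nM CYP1A2, 100uM Luciferin-ME (=Km), 100mM KPO4; cpd 10 min RT; +NADPH regen, 60 min RT; stop/detect 20 min; luminescence. Normalized to furafylline 57 uM = full inhibition.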
# [9] = Cell Viability - Hek293 (AID 427;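 active means compounds whose dose-response curve shows a full or clear partial loss of cell viability, called from curve shape rather than a numeric limit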;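 further: potency means the concentration at half of the fitted maximal effect; cells exposed to compound for 40 hours at 37 °C before reading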); settings: qHTS
# Procedure, shortened: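 HEK293 cells in complete medium were exposed to compound for 40 hr at 37 °C, then cellular ATP was read by CellTiter-Glo luminescence. Data were normalized to DMSO (basal) and 100 uM tamoxifen (100% inhibition), and AC50 came from Hill fits.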
# [10] = Cell Viability - MRC5 (AID 434; calls by dose curve;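 further: potency means the concentration at half of the fitted maximal effect; potency reflects cytotoxicity seen as loss of intracellular ATP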); settings: MRC5 lung fibroblast viability, qHTS
# Procedure, shortened: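 ATP luminescence read-out (CellTiter-Glo, 20 min RT) after 40 hr, 37 °C compound exposure of 1500 MRC5 cells/well. Data normalized to DMSO (basal) and 100 uM tamoxifen (100% inhibition); AC50 from standard Hill equation.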
compound,measurement,setting,value
O=C(CCl)c1ccc(Cl)cc1Cl,Potency,[1],47.1 µM (active)
same,Potency,[2],0.345 µM (active)
same,Potency,[3],47.9 µM (active)
same,Potency,[4],9.56 µM (active)
C[N+]1(C)[C@@H]2CC[C@H]1CC(OC(=O)C(CO)c1ccccc1)C2 (stereo partly specified),outcome,[5],inactive
same,"activity change, negative = inhibition",[6]; at 17.2 µM (top of the series),-95.4% (active) and -94.2% (active)
same,outcome,[7],inactive
OC(c1ccccc1)(c1ccccc1)C1CCNCC1,outcome,[5],inactive
same,Potency,[8],inactive
same,outcome,[7],inactive
COP(=O)(OC)OC=C(Cl)Cl,Potency,[1],> 92 µM (inactive)
same,Potency,[2],> 92 µM (inactive)
same,Potency,[9],> 92 µM (inactive)
same,Potency,[3],> 92 µM (inactive)
same,Potency,[10],30.9 µM (active) and > 92 µM (inactive)
same,Potency,[4],> 92 µM (inactive)
COC(=O)C1=CCCN(C)C1,outcome,[5],inactive
same,Potency,[8],inactive
same,outcome,[7],inactive
Oc1c(Br)cc(Br)cc1Br,Potency,[1],> 92 µM (inactive)
same,Potency,[9],> 92 µM (inactive)
same,Potency,[3],> 92 µM (inactive)
same,Potency,[10],> 92 µM (inactive)
same,Potency,[4],> 92 µM (inactive)
COc1ccc(C(=O)N2CCCC2=O)cc1,outcome,[5],inactive
same,"activity change, negative = inhibition",[6]; at 17.2 µM (top of the series),-27.3% (inactive)
same,"activity change, negative = inhibition",[6]; at 38 µM (top of the series),11.8% (inactive)
same,outcome,[7],inactive
CC(C)[N+](C)(CCC(C(N)=O)(c1ccccc1)c1ccccc1)C(C)C,outcome,[5],inactive
same,Potency,[8],inactive
same,outcome,[7],inactive
CCCCCCCCC(=O)NCc1ccc(O)c(OC)c1,outcome,[5],inactive
same,Potency,[8],12.6 µM (active)
same,"activity change, negative = inhibition",[6]; at 38 µM (top of the series),6.44% (inactive)
same,outcome,[7],inactive
O=C(CCCN1CCC(n2c(=O)[nH]c3ccccc32)CC1)c1ccc(F)cc1,outcome,[5],inactive
same,Potency,[8],inactive
same,outcome,[7],inactive
O=C(O)c1nn(Cc2ccc(Cl)cc2Cl)c2ccccc12,outcome,[5],inactive
same,Potency,[8],inactive
same,"activity change, negative = inhibition",[6]; at 38 µM (top of the series),-9.69% (inactive)
Oc1ccc2[nH]cc(CCCCN3CC=C(c4ccccc4)CC3)c2c1,Potency,[8],31.6 µM (active)
c1ccc2nc(N3CCNCC3)ccc2c1,outcome,[5],inactive
same,Potency,[8],1.58 µM (active) and 1.26 µM (active) and 251 nM (active)
same,"activity change, negative = inhibition",[6]; at 17.2 µM (top of the series),-7.47% (inactive)
same,"activity change, negative = inhibition",[6]; at 38 µM (top of the series),-5.87% (inactive)
same,outcome,[7],inactive
Clc1ccc(CSC(Cn2ccnc2)c2ccc(Cl)cc2Cl)cc1 (stereo unspecified),outcome,[5],inactive
COc1ccc(CN2CCNCC2)c(OC)c1OC,outcome,[5],inactive
same,"activity change, negative = inhibition",[6]; at 17.2 µM (top of the series),-8.2% (inactive)
same,outcome,[7],inactive
